# Among all 360,000 compounds or so, about 7,500 (2.1%) were called active. Inconclusive results (about 8%) are left out. The call rests on the fitted dose curve; in most records, active means well fitted cell-killing curve with a large enough effect; inconclusive means small, poorly fitted or top-dose-only effect, or effect the other way, or another doubt; inactive means no such curve, though single readings can be large or run the other way. Shown is part of a subset that was picked to be rich in actives. Where a call stands in place of a potency, no number is given.
# Experiment: qHTS for induction of synthetic lethality in tumor cells producing 2HG: qHTS for the HT-1080-IDH1KD cell line
# Conditions: HT-1080 IDH1 knockdown viability, ATP luminescence, 48 h; series mostly up to 46.1 µM
# Summary of the method: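 Viability of IDH1-knockdown HT-1080 fibrosarcoma cells was assessed by CellTiter-Glo after 48 h at 37 °C with titrated compound; concentration-effect curves were classified by fit quality and response size.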
# Potency means the concentration at half of the fitted maximal effect.
row,Structure (SMILES),Potency
1,COc1ccc(-c2c(C)cc3oc(=O)cc(-c4ccccc4)c3c2C)cc1OC,inactive
2,Cc1ccn(CC(=O)NC2CCCN(Cc3ccccc3F)C2)n1 (stereo not given),inactive
3,CCCc1c(C)nc2scc(-c3ccc(Cl)cc3)n2c1=O,inactive
4,O=C(Nc1ccc(Cl)cc1)c1csc([C@@H]2O[C@H](CO)[C@H](O)[C@H](O)[C@H]2O)n1,inactive
5,CCc1ccccc1OCC(=O)Nc1ccc(C)c(S(=O)(=O)N2CCCCCC2)c1,inactive
6,Cc1onc(-c2c(Cl)cccc2Cl)c1C(=O)NNC(=O)c1c(-c2c(Cl)cccc2Cl)noc1C,inactive
7,CCc1nc2ccc(C(=O)N3CCN(S(=O)(=O)CC)CC3)cn2c1N(C=O)CCC(C)C,inactive
8,C=CCN1CCN(c2ccncc2S(=O)(=O)N2CCN(C)CC2)CC1,inactive
9,CC(=O)NC1=NN(C(C)=O)C(C)(c2ccc(C)cc2)S1 (stereo not given),inactive
10,Clc1cccc(N=C2NN=C(c3ccc4c(c3)OCCO4)CS2)c1,7.94 µM (active)
11,Cc1cc(C)cc(C(=O)NCCN2CCOCC2)c1,inactive
12,Nc1[nH]c(C(=O)c2ccccc2)c(-c2ccncc2)c1C(=O)NCc1cccc2ccccc12,inactive
13,O=C(C[C@H]1CC[C@H]2[C@@H](COC[C@H](O)CN2C(=O)c2ccccn2)O1)N1CCN(c2ccccc2)CC1,inactive
14,Nc1nonc1-c1nc2ccccc2n1Cc1ccc(F)cc1,inactive
15,CC1=C(C(=O)N2CCOCC2)CC(CC(=O)NCc2ccco2)C(=O)N1Cc1ccc(F)cc1 (stereo not given),inactive
16,COc1ccc(OCC(O)CN(C)C(=O)C(C)Oc2ccccc2)cc1 (stereo not given),inactive
17,COc1ccc(C(=O)NCC(=O)N/N=C/c2ccc([N+](=O)[O-])o2)cc1OC,14.6 µM (active)
18,CN1CCN(C2Cc3ccc(Cl)cc3Sc3ccc(F)cc32)CC1 (stereo not given),13 µM (active)
19,Cc1ccc(Cc2c(-c3ccco3)nc3ccc(Cl)cn23)cc1,16.4 µM (active)
20,CC(C)c1ccc2c(c1)c(SC(C)(C)C)c(CC(C)(C)C(=O)O)n2Cc1ccc(Cl)cc1,18.4 µM (active)
21,CCC(C)Sc1nc2c(c(=O)[nH]c(=O)n2C)n1CC(O)COc1cccc2ccccc12 (stereo not given),inactive
22,NC(c1csc(NC(=O)Nc2cccc(C(F)(F)F)c2)n1)C1CCCCC1 (stereo not given),14.6 µM (active)
23,CCCCn1nnnc1C(c1ccccc1)N1CCN(c2ccccc2OC)CC1 (stereo not given),inactive
24,COC(=O)c1ccc(NCc2cc(O)ccc2O)cc1,20.6 µM (active)
25,CCc1nc2c(OCCOc3ccccc3)cccn2c1N(C)C(=O)c1ccccc1F,inactive

row,Structure (SMILES),Potency
1,O=C1C(Cl)=C(Oc2ccccc2)C(=O)c2ccccc21,2.59 µM (active)
2,COc1cc(C)c(CN2CCN(C(=O)CCC(=O)c3ccc(C)s3)CC2)cc1OC,inactive
3,CCCCCCn1c(=O)n2n(c1=O)C[C@]1(OC(=O)NCc3ccc(OC)c(OC)c3)CN(S(=O)(=O)c3ccc(C)cc3)C[C@]1(O)C2,inactive
4,C=C1C=C(C)n2ncc(C(=O)Nc3ccccc3O)c2N1,inactive
5,Cc1cc(Br)cn2c(Cc3ccccc3C(F)(F)F)c(-c3ccc(Cl)cc3)nc12,inactive
6,O=C(NNC(=O)c1ccc(Cl)nc1)c1ccc(Br)cc1,inactive
7,C=CCn1c(Cn2nnc3ccccc32)nnc1SCC(=O)N/N=C/c1cc(Br)cc(OC)c1O,inactive
8,Cc1nc(-c2ccc(Cl)cc2)sc1C(=O)CBr,inactive
9,CCc1nc2c(OCCc3cccc(OC)c3)cccn2c1N(C)C(=O)c1ccc(C)cc1,inactive
10,COc1ccc2sc(N(CCCN(C)C)C(=O)c3ccc(S(=O)(=O)N(C)C4CCCCC4)cc3)nc2c1,inactive
11,Cc1ccc(-c2cnc(C(O)c3cccc(C)c3C)[nH]2)cc1 (stereo not given),inactive
12,O=C(c1ccccc1)N1CCN(c2cc(-c3ccccc3)nc3cc(-c4cccc(Cl)c4)nn23)CC1,inactive
13,COC(=O)c1ccc2c(c1)S(=O)(=O)NC2C (stereo not given),inactive
14,COc1cc(NC(=O)c2cc(-c3ccc(F)cc3OC(C)C)n[nH]2)cc(OC)c1OC,inactive
15,Cn1nc(N)c2ncc(C(Cl)(Cl)Cl)nc21,inactive
16,Cc1ccc(F)c(S(=O)(=O)NC(=O)C2(C)CCN2C(=O)c2ccco2)c1 (stereo not given),inactive
17,O=C(COC(=O)c1ccccc1O)NCc1ccco1,inactive
18,CC(C)C[C@H]1CNC(=S)N1C[C@H]1CCCN1C[C@H](Cc1ccc(O)cc1)N1C[C@H](Cc2ccc(O)cc2)N(CC2CCCCC2)C1=S,14.6 µM (active)
19,COc1cc(/C=N/NC(=O)c2ccoc2C)ccc1OCCN1CCCCC1,inactive
20,C=C1C(=O)OC2C1CCC(C)=CCCC1(C)OC21 (stereo not given),11.6 µM (active)
21,C/C(COc1ccccc1)=N\NC(=O)c1nnn(-c2nonc2N)c1-c1ccc(C)cc1,inactive
22,CS(=O)(=O)N(CC(O)Cn1c2ccccc2c2ccccc21)c1cccc2ccccc12 (stereo not given),20.6 µM (active)
23,CCC(C(=O)NCc1ccccc1)n1c(Cc2cc(F)cc(F)c2)nc2ccccc21 (stereo not given),inactive
24,O=[N+]([O-])c1ccccc1S(=O)(=O)Nc1cccc2cccnc12,11.6 µM (active)
25,Cc1cccc(C)c1NC(=O)C(c1cccc(F)c1)N1CCN(C)CC1 (stereo not given),inactive

row,Structure (SMILES),Potency
1,O=C1c2cccc3c([N+](=O)[O-])ccc(c23)C(=O)N1CC1CCCO1 (stereo not given),18.4 µM (active)
2,COc1ccc(NC(=O)CNC(=O)Cc2ccccc2)cc1OC,inactive
3,O=C1NC[C@@H](CCCCN2CCN(CCc3ccc(O)cc3)C(=O)C2=O)N(CC2CCCCC2)C1=O,inactive
4,C[C@H](O)[C@@H]1C(=O)N2CCc3c([nH]c4ccccc34)[C@@H]2C[C@@H]1N(C)C(=O)Nc1ccc(F)cc1,inactive
5,CCOC(=O)c1cc(C)nc(S(C)(=O)=O)c1C#N,20.6 µM (active)
6,COc1ccc(-n2cc(CN(C)Cc3n[nH]c(=O)[nH]3)c(-c3cccc(F)c3)n2)cc1,inactive
7,Cc1ccn2c(-c3csc(Nc4ccc(C(=O)O)cc4)n3)c(C)nc2c1,inactive
8,COC(=O)c1ccc(COc2ccc(/C=N/NC(=O)C(=O)Nc3ccc(OC)cc3)cc2OC)o1,inactive
9,CCCS(=O)(=O)NC(=O)C1(C)CCN(C(=O)c2sccc2C)C1 (stereo not given),inactive
10,O=C(CSc1ccc(Cl)cc1)NC1CC1,inactive
11,COc1ccc(CC(N)c2csc(NC(=O)Nc3ccc(C(C)C)cc3)n2)cc1 (stereo not given),14.6 µM (active)
12,Fc1ccc(NC(=S)N2CCc3[nH]c4ccccc4c3C2)cc1,inactive
13,COc1cccc(NC(=O)c2nn(C34CC5CC(CC(C5)C3)C4)cc2[N+](=O)[O-])c1,inactive
14,CC(C)CNC(=O)C1(C)CCCN1C(=O)CSc1ccccc1 (stereo not given),inactive
15,CCCOC(=O)c1[nH]c2c(c1C)C(=O)CC(c1cccs1)C2 (stereo not given),0.651 µM (active)
16,Cc1cccc(-n2cc(CN3CCN(C(=O)c4ncn[nH]4)CC3)c(-c3cccc(F)c3)n2)c1,inactive
17,O=C(CC[C@H]1O[C@@H](n2ccc(=O)[nH]c2=O)[C@H](O)[C@@H]1O)N[C@H](Cc1ccccc1)C(=O)NCc1ccco1,inactive
18,Fc1cccc(Cc2c(-c3cccc(Cl)c3)nc3ccc(Br)cn23)c1,inactive
19,COc1ccc(S(=O)(=O)/N=C2\C=C(NS(=O)(=O)c3ccccc3)C(=O)c3ccccc32)cc1,20.6 µM (active)
20,CCCOc1ccccc1-c1nc(SCCC(=O)O)n[nH]1,inactive
21,CC1(C(=O)NCc2ccc3c(c2)OCO3)CCN1C(=O)Cc1cccs1 (stereo not given),inactive
22,CCc1noc(C)c1C(=O)OCC(=O)c1ccc(NC(=O)CC(C)C)cc1,inactive
23,Cc1cc(C)nc(NS(=O)(=O)c2ccc(N3C(=O)C4CCCCC4C3=O)cc2)n1 (stereo not given),inactive
24,CCc1oc(-c2ccc(OC)cc2)c(C(=O)OCCCCCO)c1C(C)OCCO (stereo not given),inactive
25,Nc1nc(NCC2CCCO2)nc(Nc2ccccc2F)c1[N+](=O)[O-] (stereo not given),inactive

row,Structure (SMILES),Potency
1,c1ccc(Cn2nnc3c(N4CCCCC4)ncnc32)cc1,inactive
2,C[C@H]1CN(c2ccc(Br)cc2)C(=O)[C@@H]1CC(=O)Nc1ccc(Br)cc1,inactive
3,CC(C)(C)C(=O)Cn1c(NCCO)nc2ccccc21,inactive
4,CCCCc1nnc(NC(=O)CS(=O)(=O)Cc2ccccc2)s1,inactive
5,COC(=O)c1ccc(NC(=O)c2ccccc2NS(=O)(=O)c2ccccc2)cc1,11.2 µM (active)
6,O=C(CCC(=O)N/N=C/c1ccc(Br)o1)N/N=C/c1ccc(Br)o1,inactive
7,O=C(COC(=O)CCc1c[nH]c(=O)[nH]1)Nc1ccccc1Cl,inactive
8,C[N+](C)(C)CCNC(=O)c1c[nH]c2ccccc12,inactive
9,O=C(Nc1cccc(Cc2ccccc2)c1)Nc1ccc2nc([C@@H]3O[C@H](CO)[C@@H](O)[C@H](O)[C@H]3O)[nH]c2c1,inactive
10,O=C(NCCN1CCOCC1)c1ccc2c(c1)N(Cc1cccc(Cl)c1)C(=O)c1ccccc1S2(=O)=O,inactive
11,C[C@@H]1CC[C@@]2(OC1)O[C@H]1C[C@H]3[C@@H]4CC=C5C[C@@H](O)[C@H](O)C[C@]5(C)C4CC[C@]3(C)[C@H]1[C@@H]2C (stereo not given in full),inactive
12,C/C(CC1CC(C)(C)OC1=O)=N/Nc1nc(-c2ccccc2)cs1 (stereo not given),inactive
13,CC(=O)C[C@@H]1OC[C@H](C)N1S(=O)(=O)c1ccc(C)cc1,inactive
14,COc1ccc(CCNC(=S)N2CCN(S(=O)(=O)c3ccc(Cl)cc3)CC2)cc1,inactive
15,CCCCOC(=O)Nc1nccs1,inactive
16,c1ccc(-c2nnc(N3CCOCC3)c3ccccc23)cc1,inactive
17,COc1ccc(NC(=O)C[C@H]2C(=O)N(CCc3ccccc3)C[C@@H]2C)cc1,inactive
18,FC(F)(F)c1ccccc1Cc1c(-c2ccccc2)nc2c3ccccc3ccn12,inactive
19,Cc1nc2ccccc2nc1CC(O)(c1ccccc1)c1ccccc1,inactive
20,O=C(Nc1ccc(Cl)cn1)c1ccccc1-c1ccccc1,inactive
21,Oc1ccc(N2CCN(C(=S)NCc3ccccc3)CC2)cc1,16.4 µM (active)
22,O=C(CSc1ncn[nH]1)Nc1nc2c(F)c(F)c(F)cc2s1,inactive
23,Cn1nccc1NC(=O)Nc1ccc(OC(F)(F)F)cc1,inactive
24,O=C(Nc1cc(Br)ccc1F)c1nc[nH]c1C(=O)NCc1ccccc1,inactive
25,O=C(NCCC1CCCCN1S(=O)(=O)c1cccs1)C(=O)Nc1ccc(F)cc1F (stereo not given),14.6 µM (active)

# Source: PubChem BioAssay AID686971 (National Center for Advancing Translational Sciences (NCATS), 2013)
